Compounds with a hit are over-represented: about 4.8% of the library has one in this group of screens.
tim10-1 inh = tim10-1 yeast growth inhibition; S. cerevisiae tim10-1 ts strain growth, BacTiter-Glo, 24 h; inhibition, % at 20 µM; 2.2% of 330,000 active; AID 463190;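 active means inhibition of at least 40%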;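 further: mutant grown at 25 °C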
SKKanGAS inh = SKKanGAS growth inhibition; 1.3% of 300,000 active; S. pyogenes SKKanGAS, kanamycin growth, BacTiter-Glo, 6 h; inhibition, % at 7.5 µM; AID 1662;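 active means mean replicate score, as percent of positive control median, at least 50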;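 further: strain carries kanamycin resistance gene driven by streptokinase promoter and grows in 40 µg/ml kanamycin; loss of luminescence reflects streptokinase promoter inhibition or plain growth inhibition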
tim23-1 inh = tim23-1 yeast growth inhibition; S. cerevisiae tim23-1 growth, BacTiter-Glo luminescence, 24 h; inhibition, % at 20 µM; 1.3% of 330,000 active; AID 463212;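 active means growth inhibition of the mutant yeast at or above 50%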;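 further: temperature-sensitive mutant grown at 25 °C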
NALP1 yeast inh = inhibitors of NALP1 inflammasome in yeast; S. cerevisiae NALP1/ASC/caspase-1 growth, X-gal OD620, 72 h; inhibition, % at 10 µM; 0.61% of 280,000 active; AID 2071; in the data active means inhibition mostly above about 24%, no sharp cut-off; inactive means mostly below about 32%
TIM10 inh = TIM10 yeast growth inhibition; S. cerevisiae TIM10 strain growth, BacTiter-Glo luminescence, 24 h; inhibition, % at 10 µM; 1.4% of 330,000 active;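 active means inhibition of 40% or more at the single tested concentration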;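 further: wild-type TIM10 isogenic control strain grown at permissive 25 °C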
PfHsp90 set2 = inhibits growth of yeast expressing Plasmodium falciparum Hsp90; S. cerevisiae expressing PfHsp90, BacTiter-Glo ATP, 48 h; yeast lacking PDR1 and PDR3 efflux regulators; inhibition, % at 9.4 µM; 0.32% of 310,000 active; AID 504621;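 active means every replicate shows inhibition above about 80%, whatever the replicate mean, limit read from the data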
Hits are given with their value; 0 = inactive; - = not tested or not shown.

SMILES | tim10-1 inh | SKKanGAS inh | tim23-1 inh | NALP1 yeast inh | TIM10 inh | PfHsp90 set2
CNC(C)C#Cc1ccc2oc3cc(C)c(C)cc3c(=O)c2c1 (stereo not drawn) | 0 | 0 | 0 | - | 0 | 0
CN(CC(=O)NCc1cccnc1)S(=O)(=O)c1ccc2c(c1)c(=O)n(C)c(=O)n2C | 0 | 0 | 0 | 44 | 0 | 0
CC(C)(C)c1nnc(NS(=O)(=O)c2cc(Cl)ccc2Cl)s1 | 0 | 0 | 0 | 0 | 0 | 0
Cc1cc(C(=O)N2CCN(c3ccc([N+](=O)[O-])cc3)CC2)co1 | 0 | 0 | 0 | 0 | 0 | -
CC(=O)Cc1nsc(NC(=O)c2ccc(-c3cc(Cl)ccc3Cl)o2)n1 | 0 | 0 | 0 | 0 | 0 | 0
CC(C)C(=O)NC(c1cccc([N+](=O)[O-])c1)c1ccc2cccnc2c1O (stereo not drawn) | 0 | 0 | 0 | 0 | 0 | 119
COc1ccc(Nc2nc(C)cc(C)n2)cc1Cl | 0 | 0 | 0 | 0 | 0 | 0
CC1(C)C(C=C(Cl)Cl)C1C(=O)Nc1ccc([N+](=O)[O-])cc1 (stereo not drawn) | - | - | - | 57 | - | -
O=[N+]([O-])c1cc(Cl)cc(/C=N/Nc2nc3ccccc3s2)c1O | 0 | 82 | 0 | 0 | 0 | 0
CCOC(=O)COc1ccc2ccccc2c1/C=C/[N+](=O)[O-] | - | 0 | - | 79 | - | 104
Cc1cccc(N2C(=O)C(O)=C(C(=O)c3cccs3)C2c2cccc(Oc3ccccc3)c2)n1 (stereo not drawn) | 0 | 65 | 0 | 0 | 0 | 0
CCOc1cccc(C(=O)N2CCCN(C)CC2)c1 | 0 | 0 | 0 | 0 | 0 | 0
CC(OC(=O)CNC(=O)C12CC3CC(CC(C3)C1)C2)C(=O)Nc1ncc(Cl)cc1Cl (stereo not drawn) | 0 | 0 | 0 | 40 | 0 | 0
CCCSC1=C(C#N)C(c2cccs2)CC(=O)N1 (stereo not drawn) | 0 | 0 | 0 | - | 0 | 0
CCO[C@H]1OC(C(=O)NCc2ccccc2)=C[C@@H](C2CCCCC2)[C@@H]1CCCO | 0 | 0 | 0 | 0 | 0 | 0
COc1ccc(C(=O)O)cc1NC(=S)NC(=O)c1ccc(-c2ccc(Cl)cc2)o1 | 0 | 51 | 0 | 0 | 0 | 0
COc1ccc(NC(=O)CNC(c2ccccc2)c2ccccc2)cc1 | 0 | 0 | 0 | 0 | 0 | 0
Cc1ccc(N=Nc2ccc(O)c3ncccc23)cc1 | - | 109 | - | 0 | - | 0
Cc1c(C(=O)NC2CCN(Cc3ccccc3)C2)oc2c(Cl)cccc12 (stereo not drawn) | 0 | 0 | 0 | 39 | 0 | 0
CCC(C)Nc1cc(C)c(C#N)c2nc3ccccc3n12 (stereo not drawn) | 0 | 0 | 0 | 0 | 0 | 0
CC(C)(C)C(=O)COC(=O)c1ccccc1O | 0 | 0 | 0 | 37 | 0 | 0
O=C(O)c1ccccc1-c1cc2ccccc2[nH]1 | 0 | 0 | 0 | - | 0 | 0
CC1CCN(C(=O)c2cccc(S(=O)(=O)N3CCN(c4ccccc4)CC3)c2)CC1 | 0 | 0 | 0 | - | 0 | 0
COc1ccccc1CN1CCN(Cc2nc(-c3cccs3)no2)CC1 | 0 | 0 | 0 | 22 | 0 | 0
CCCCC(=O)NC(c1ccccc1OC)c1ccc2cccnc2c1O (stereo not drawn) | 0 | 0 | 0 | - | 0 | 106
SMILES | tim10-1 inh | SKKanGAS inh | tim23-1 inh | NALP1 yeast inh | TIM10 inh | PfHsp90 set2
CCOC(=O)c1cnc(-n2nc(C)cc2C)nc1Nc1ccc(OC)cc1 | 0 | 66 | 0 | 0 | 0 | 0
O=[N+]([O-])c1cccc2ccc(/C=C/c3ccc(Cl)cc3)nc12 | 0 | 0 | 0 | 0 | 0 | 0
NNC(=S)NC1CCCCC1 | 0 | 0 | 0 | 0 | 0 | 0
COc1ccc2nc(C3CCCCC3)nc(C3CCCCC3)c2c1 | 0 | 90 | 0 | - | 0 | 0
O=C1C2CCCN2C(=O)N1CCCN1CCN(c2ccc([N+](=O)[O-])cc2)CC1 (stereo not drawn) | 0 | 0 | 0 | 0 | 0 | 0
CCN(CCO)C1CC(=O)N(c2ccccc2C)C1=O (stereo not drawn) | 0 | 0 | 0 | - | 0 | 124
COc1ccc(NC(=O)CSc2nc(=O)n(CCN(C)C)c3c2CCCC3)cc1 | 0 | 0 | 0 | - | 0 | 0
Cc1noc(NS(=O)(=O)c2ccc(NC(=O)CC(C)C)cc2)c1C | 0 | 0 | 0 | 38 | 0 | 0
COc1cc(-c2ccc(NC(=O)NC3CC3)c(OC)c2)ccc1NC(=O)NC1CC1 | 0 | 55 | 0 | 0 | 0 | -
COc1ccc(-c2nc(/C=C3\C(C)=Nc4ccccc43)c(O)o2)cc1 | 0 | 58.3 | 0 | 0 | 0 | 0
CC(=O)c1c(C)[nH]c(C(=O)OCC(=O)c2c[nH]c3ccccc23)c1C | 0 | - | 0 | - | 0 | 0
CCOC(=O)N1CCN(CC(=O)NC(=O)Nc2ccc3c(c2)OCCO3)CC1 | 0 | - | 0 | - | 0 | 0
COc1cc(C(=O)O[C@H]2C/C(C)=C/CC[C@]3(C)O[C@@H]3C(O)C2C(C)C)cc(OC)c1OC (stereo partly drawn) | 0 | 0 | 0 | 0 | 0 | 0
COc1ccccc1C1CC(c2ccc(NS(C)(=O)=O)cc2)=NN1C(=O)c1ccccc1 (stereo not drawn) | 0 | 0 | 0 | 0 | 0 | 0
COc1cccc(C(=O)Nc2nnc(-c3cccs3)o2)c1 | 0 | 77 | 0 | 0 | 0 | 0
COc1ccc(C2=CC3=C(Br)C(=O)C(C)(OC(=O)c4cccs4)C(=O)C3=CO2)cc1 (stereo not drawn) | 0 | 0 | 0 | - | 0 | 107
COc1ccc(N2CCN(C(c3cccs3)C(C)NS(=O)(=O)c3ccccc3)CC2)cc1 (stereo not drawn) | 0 | 0 | 0 | 0 | 0 | 0
O=C(Nc1nc(-c2ccccn2)cs1)C1CCCC1 | 0 | 0 | 0 | 0 | 0 | 0
O=C(NCc1ccc2[nH]c3c(c2c1)CCCC3)c1ccc(S(=O)(=O)N2CCCCC2)cc1 | 0 | 0 | 0 | 0 | 0 | 0
O=C(N/N=C/c1ccc([N+](=O)[O-])o1)c1cn(-c2ccccc2)nc1-c1ccc(Cl)cc1 | 0 | 107 | 0 | 0 | 0 | -
Cc1ccc(C(=O)N2CCN(Cc3ccc4c(c3)OCO4)CC2)o1 | 0 | 0 | 0 | 0 | 0 | 0
COc1ccccc1/C=C\C=N\n1c(-c2ccc(Cl)cc2Cl)n[nH]c1=S | 0 | 0 | 0 | 0 | 0 | 0
Cc1cc(C)c2nc(NNC(=O)c3cc(=O)c4ccccc4o3)sc2c1 | 0 | 84.8 | 0 | 0 | 0 | 0
O=C(Cc1cccc2ccccc12)N/N=C/c1ccc2cccc(O)c2n1 | 0 | 71 | 0 | - | 0 | 0
COc1ccc(-n2cc(CN3CCCC3)c(-c3cccc(F)c3)n2)cc1 | 0 | 0 | 0 | 0 | 0 | 0
O=C(c1nc2n(n1)C(c1ccc(Cl)cc1)C=C(c1ccccc1)N2)N1CCOCC1 (stereo not drawn) | 0 | 0 | 0 | 31 | 0 | 0
N#CC(C#N)=C(N)Nc1cccc(Cl)c1 | 0 | 0 | 0 | 0 | 0 | 0
O=C(COc1ccc([N+](=O)[O-])cc1)N1CCN(c2nnc(-c3ccccc3)c3ccccc23)CC1 | 0 | 0 | 0 | - | 0 | 0
Clc1ccc(-[n+]2c(-c3cccc(Br)c3)[nH]c3nc4ccccc4nc32)cc1 | 0 | 85 | 0 | 0 | 0 | 0
CCCCNc1nc(-c2ccccc2)c(C(=O)OCC)cc1C#N | 0 | 0 | 0 | 44 | 0 | 0
